From PubChem BioAssay
Prx2 Sm inh = Schistosoma Mansoni Peroxiredoxins (Prx2); Schistosoma mansoni peroxiredoxin 2 (Prx2); S. mansoni Prx2 activity coupled to TGR/GSH (TGR is thioredoxin glutathione reductase), NADPH fluorescence loss, qHTS; Potency, µM; 0.07% of 65,000 active
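qHTS, coupled TGR/Prx2 format; 15 min compound preincubation at RT; reaction started with H2O2 (2.5 mM aliquot); kinetic NADPH fluorescence decrease, ex 365/em 450 nm.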
AmpC inh no det = Promiscuous and Specific Inhibitors of AmpC Beta-Lactamase (assay without detergent). AmpC nitrocefin hydrolysis, absorbance 480 nm, no detergent. Potency, µM (top dose mostly 28.7 µM), for the others: top-dose activity change, negative = inhibition. 1.8% of 71,000 active. AID 585, 2007; also: % of control where 0% means no effect
Target sequence (P00811 whole entry, looked up): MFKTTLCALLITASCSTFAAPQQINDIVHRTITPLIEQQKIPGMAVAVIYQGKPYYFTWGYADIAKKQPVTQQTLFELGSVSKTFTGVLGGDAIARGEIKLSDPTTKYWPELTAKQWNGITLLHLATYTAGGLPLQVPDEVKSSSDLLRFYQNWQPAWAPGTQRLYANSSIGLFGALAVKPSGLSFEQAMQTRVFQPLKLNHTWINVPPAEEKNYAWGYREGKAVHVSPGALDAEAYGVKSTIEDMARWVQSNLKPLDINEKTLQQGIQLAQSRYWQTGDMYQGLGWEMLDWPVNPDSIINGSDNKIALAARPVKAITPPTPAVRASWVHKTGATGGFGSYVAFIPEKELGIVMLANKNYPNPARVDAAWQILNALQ
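AmpC in 20 mM phosphate buffer pH 7.0 was preincubated 15 min at room temperature with compounds. Nitrocefin (800 uM stock) was then added and hydrolysis followed at 480 nm every 20 s for 4 min.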
AmpC inh det = Promiscuous and Specific Inhibitors of AmpC Beta-Lactamase (assay with detergent); P00811; purified AmpC, nitrocefin hydrolysis with detergent; Potency, µM (top dose mostly 28.7 µM), for inactives: top-dose activity change, negative = inhibition; 0.09% of 71,000 active; active = well fitted curve in the direction sought with a large enough effect; inconclusive = small, poorly fitted or top-dose-only effect; also: % is scaled to controls: 0 for no effect and ±100 for the full control effect
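E. coli AmpC (5.3 nM) in 20 mM phosphate pH 7.0 with 0.01% Triton X-100, preincubated 15 min RT with compound; nitrocefin (2 uL of 800 uM stock) hydrolysis followed by 480 nm absorbance every 20 s over 4 min.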
Anthrax LT inh = qHTS Assay for Anthrax Lethal Toxin Internalization; AID 912, 2007; Potency, µM (top dose mostly 40 µM), for inactives: at the top dose activity change, negative = inhibition, usual class: inhibitors; Cells, anthrax lethal toxin internalization, FRET ratio (460/530); 0.67% of 70,000 active; also: % is scaled to controls: 0 for no effect and ±100 for the full control effect; nearly all actives have a fitted effect of over 50% in size
* marks the source's active call; other numbers are inactive results; ? = inconclusive; . = no result shown; ! = not active in a repeat; [ ] = remark or other dose. Rows were chosen to be rich in hits. Some 2.4% of all compounds tested hit in one or more screens of this group. Unless noted, calls follow the shape of the full dose curve. Potency is read from the fitted curve at half-maximal effect.

SMILES	Prx2 Sm inh	AmpC inh no det	AmpC inh det	Anthrax LT inh
Cc1nc(N(C)C)c2sc(=S)n(C)c2n1	>57	3.98µM*[single pt active]	7.0%	-5.3%
CC(=O)Nc1ccc(C(=O)CCl)cc1	.	-9.4%	9.3%	12.6µM*
O=Cc1ccc(C(=O)O)cc1	.	3.2%	6.5%	-6.4%
CCn1c2ccccc2c2nnc(SCc3ccccc3)nc21	>57	3.98µM*[single pt active]	12.4%	?
CC1(C)S[C@@H]2[C@H](NC(=O)[C@@H](NC(=O)N3CCNC3=O)c3ccccc3)C(=O)N2[C@H]1C(=O)O	>57	5.01µM*	7.94µM*	-1.3%[3.58 µM]
COc1ccccc1S(=O)(=O)Cc1ccc(C(=O)NCc2cccnc2)o1	>57	3.98µM*[single pt active]	15.0%	-21.0%
O=C(Cc1cccs1)Nc1ccc(S(=O)(=O)N2CCCCC2)cc1	>57	12.6µM*[single pt active]	-1.8%	-3.4%
Cc1cccc(-n2nc3c(c2NC(=O)c2ccc(Br)o2)CSC3)c1	>57	10µM*	0.2%	?
CCCC/C=C/C(NC(=O)c1ccc(C(F)(F)F)cc1)c1ccccc1 (configuration not stated)	>57	15.8µM*[single pt active]	1.8%	-29.7%
O=C1c2ccccc2C(Nc2ccccc2F)N1c1cccnc1 (configuration not stated)	>57	3.98µM*[single pt active]	13.4%	-0.2%
O=C1C[C@H]2C(=O)[C@@H]1[C@@H](C(=O)O)[C@H]2C(=O)O	>57	6.5%[5.75 µM]	5.8%[5.75 µM]	-0.2%[8 µM]
O=C(Cn1cc2c(n1)CCCC2)Nc1ccccc1Br	>57	3.98µM*[single pt active]	10.7%	-18.6%
O=C(Oc1ccc2c3c(c(=O)oc2c1)CCCC3)c1ccco1	55.5*	1.6%	6.0%	?
N=c1n(CCO)c2ccccc2n1CCOc1ccc(Cl)cc1Cl	>57	3.98µM*[single pt active]	9.8%	?
COc1ccc(CCNc2ncnc3c2oc2ccccc23)cc1OC	>57	59.0%	-2.7%	?
COc1ccc(N2CSC3=C(C#N)C(c4cc(OC)c(OC)cc4OC)CC(=O)N3C2)c(OC)c1 (configuration not stated)	>57	96.2%	12.0%	-12.8%
N#C/C(=C\c1ccc(O)c(O)c1)C(=O)NCCCc1ccccc1	>57	0.2µM*!	-1.5%	?
Brc1ccc(Oc2cc(Br)c(Br)cc2Br)c(Br)c1	.	-7.8%	7.6%	0.794µM*
Nc1cc(S(N)(=O)=O)ccc1SSc1ccc(S(N)(=O)=O)cc1N	>57	-1.7%[5.75 µM]	-3.4%[5.75 µM]	?
CCn1c2ccccc2c2nnc(SCN3C(=O)c4ccccc4C3=O)nc21	.	-1.6%	-2.6%	-16.2%
Cn1nc(-c2ccc(Cl)cc2)c2cc(C(=O)N3CCC(N4CCCCC4)CC3)sc21	>57	43.5%	15.5%	-7.1%
CCOC(=O)c1cc(-c2ccc(F)cc2)n(CC(=O)Nc2nccs2)c1C	>57	3.16µM*[single pt active]	9.7%	10µM*
CCOC(=O)N1CCC(Nc2c(NCCN3CCN(Cc4ccccc4)CC3)c(=O)c2=O)CC1	>57	2.7%	-0.3%	-6.9%
Cn1c(=O)c(=O)n(C)c2cc(S(=O)(=O)CCC(=O)N3CCOCC3)ccc21	>57	3.98µM*[single pt active]	12.4%	-10.3%
Cc1ccc(-c2nnc(SCC(=O)Nc3ccc4c(c3)OCCO4)n2N)cc1	>57	-5.5%	9.6%	-2.9%
SMILES	Prx2 Sm inh	AmpC inh no det	AmpC inh det	Anthrax LT inh
NNc1nncn1N	>57	-4.7%[5.75 µM]	-3.7%[5.75 µM]	3.4%[8 µM]
CCc1cccc(NC2c3ccccc3C(=O)N2c2ccc(C)cn2)c1 (configuration not stated)	>57	43.1%	8.4%	?
O=c1c2ccccc2nc(SCc2nnc(-c3ccccc3Br)o2)n1-c1ccccc1	>57	20µM*	-1.9%	14.8%
C=C(C)C(=O)OCC(C)O (configuration not stated)	.	31.5%	7.0%	-1.2%
CCC(C)SCc1nc2ccccc2[nH]1 (configuration not stated)	.	-11.7%	-4.4%	5.4%
O=C(NCCCN1CCOCC1)c1ccc(CS(=O)(=O)c2c(Cl)cccc2Cl)o1	>57	3.16µM*[single pt active]	17.7%	-11.8%
COc1cc(Cc2cnc(N)nc2N)cc(OC)c1OC	>57	6.31µM*!	-1.2%	?
COC1=CC(=O)C[C@@H](C)[C@@]12Oc1c(Cl)c(OC)cc(OC)c1C2=O	>57	15.7%	0.6%	-10.0%
CNCCCC12CCC(c3ccccc31)c1ccccc12	>57	49.5%	-0.7%	5.01µM*!
CC(C)CCn1c(SCC#N)nc2c(sc3ccccc32)c1=O	>57	-3.2%	4.0%	8.6%
COC(=O)N1CCN(C(=O)Cc2ccc(Cl)c(Cl)c2)[C@H](CN2CCCC2)C1	14.1*!	36.2%	0.9%	?
CC1=C(C(=O)OC(C)C)C(c2cccnc2)n2ncnc2N1 (configuration not stated)	>57	3.98µM*[single pt active]	8.3%	26.0%
COc1ccc(OC)c(C2CC(=O)N3CN(c4ccccc4)CSC3=C2C#N)c1 (configuration not stated)	>57	8.4%	13.0%	-15.0%
O=C1c2ccccc2C(Nc2cccnc2)N1Cc1ccccc1Cl (configuration not stated)	>57	3.98µM*[single pt active]	12.0%	-14.6%
S=C([S-])NCCNC(=S)[S-].[Zn+2]	.	-13.8%	2.1%	?
N#CC(=C1CCCC1)c1nc(-c2ccccc2O)cs1	>57	6.31µM*	2.1%	-20.5%
COc1ccc2c(c1)CCC1C2CC[C@]2(C)[C@H](NCCCCCCN3C(=O)C=CC3=O)CC[C@@H]12 (some centres not stated)	>57	0.1%	-6.3%	2.8%
CCOC(=O)N1CCN(c2c(NCCCOC(C)C)c(=O)c2=O)CC1	>57	3.98µM*[single pt active]	7.7%	-14.3%
Clc1cccc(-c2nc(-c3ccccn3)no2)c1	>57	10.8%	-1.3%	-4.4%
O=c1cc(-c2ccccc2O)oc2c(O)c(O)ccc12	?	?	-6.8%	?
COc1cccc(NC(=O)c2oc3ccccc3c2NC(=O)C(C)(C)C)c1	>57	11.4%	5.2%	12.6µM*
